Laboratory results taken from PubChem BioAssay AID493034 (The Scripps Research Institute Molecular Screening Center, 2011).
Hit rate of the full screen: of about 2,400 compounds, about 2,200 (92%) were called active.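 How the source made its calls: active means mean inhibition over triplicate runs exceeds the cutoff derived for the earlier primary screen (cut at about 25% in these data); inactive means the rest.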 So high a share suggests a set chosen from earlier hits. This is one part of the list.

target: Platelet-activating factor acetylhydrolase IB subunit alpha2 (Homo sapiens) (UniProt P68402); experiment: PAFAH1B2 inhibitors, confirmation, biochemical, fluorescence polarization, FP-rhodamine probe, triplicate (AID 493034); conditions: recombinant PAFAH1B2, FP-rhodamine probe fluorescence polarization; at 3.39 µM; stronger effect = higher value;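 further: 0% = enzyme with DMSO and 100% = wells lacking PAFAH1B2 protein; inhibitors lower polarization by leaving the probe unbound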
Sequence (P68402 whole entry, looked up): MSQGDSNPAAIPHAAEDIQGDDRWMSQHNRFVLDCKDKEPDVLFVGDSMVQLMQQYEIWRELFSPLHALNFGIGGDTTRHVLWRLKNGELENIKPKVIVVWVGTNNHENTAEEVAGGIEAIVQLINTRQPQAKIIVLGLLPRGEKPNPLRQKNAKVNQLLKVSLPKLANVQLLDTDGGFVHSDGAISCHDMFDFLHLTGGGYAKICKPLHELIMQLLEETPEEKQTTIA

Row | SMILES | inhibition
1 | CCn1cnc2cc(NCc3ccc(Cl)cc3)ccc21 | 20.5% (inactive)
2 | COc1ccccc1NC(=O)C(=O)NNS(=O)(=O)c1ccc2ccccc2c1 | 23.4% (inactive)
3 | Cc1ccc2[nH]c(C(=O)O)c(NC(=O)[C@@H]3C[C@@H]3c3ccccc3)c2c1 | 17.5% (inactive)
4 | O=C(CCCN1C(=O)/C(=C\c2ccccc2)SC1=S)Nc1ccc(O)cc1C(=O)O | 61.7% (active)
5 | Nc1nc(-c2ccc(Br)cc2)cs1 | 92.3% (active)
6 | O=C(CCl)N(c1ccccc1)C1CCCCC1 | 29.2% (active)
7 | O=C(O)CN1C(=O)C2C3CC(C2C1=O)C1C(c2ccc(Cl)cc2)c2sc(=O)[nH]c2SC31 (stereo unspecified) | 37.1% (active)
8 | O=C(O)COc1ccccc1-c1nc(-c2ccccc2)c(-c2ccccc2)[nH]1 | 24% (inactive)
9 | O=C(O)CN1C(=O)C2C3CC(C2C1=O)C1C(c2ccccc2)c2sc(=O)[nH]c2SC31 (stereo unspecified) | 59.3% (active)
10 | O=C(O)CCc1ccc(-c2ccc(Br)cc2)n1-c1ccc(O)cc1 | 31.6% (active)
11 | COC(=O)c1c(NC(=O)C2C3CCC(O3)C2C(=O)O)sc2c1CCCCCC2 (stereo unspecified) | 39.5% (active)
12 | COc1ccc(S(=O)(=O)N2CCN(C(=O)[C@@H]3CCC(=O)N3C3OC(=O)c4ccccc43)CC2)cc1 (stereo partly specified) | 22.4% (inactive)
13 | Cc1cccc(OCC(=O)NCC(=O)N/N=C/c2cc(Br)cc(Br)c2O)c1 | 19.1% (inactive)
14 | O=C(O)CC1c2ccccc2CCN1S(=O)(=O)c1ccc(F)cc1 (stereo unspecified) | 19.8% (inactive)
15 | COc1cc(C=O)ccc1OCCSc1ccc(C)cc1 | 23% (inactive)
16 | O=C1NC[C@@H](c2ccccc2)OC(=O)[C@@H](Cc2ccc(F)cc2)CC/C=C/C[C@H]1CC(=O)N(CCO)Cc1ccccc1 | 57.9% (active)
17 | CCC(C)c1c(N)n(S(=O)(=O)c2ccc(C)cc2)oc1=O (stereo unspecified) | 23.5% (inactive)
18 | Cc1ccc(S(=O)(=O)N2[C@@H](c3cccc(C)c3)C(C(=O)O)=C[C@H]2C(C)(C)C)cc1 | 18.7% (inactive)
19 | CN(C(=O)CSc1nc(-c2ccc(C(C)(C)C)cc2)c(C#N)c(=O)[nH]1)C1CCCCC1 | 20.1% (inactive)
20 | O=C(COc1ccc(Cl)cc1)NC1=NN(c2ccccc2)C(=O)C1 | 67.5% (active)
21 | CCN(Cc1ccccc1)c1ccc(/C=N/NS(=O)(=O)c2cccc([N+](=O)[O-])c2)cc1 | 63.5% (active)
22 | CC(C)c1ccc(C(C)NCCS(=O)(=O)c2ccc(Cl)cc2)cc1 (stereo unspecified) | 18.1% (inactive)
23 | CC(C)(C)CC(C)(C)c1ccc(O)c(CN2CCN(CCC#N)CC2)c1 | 32.4% (active)
24 | O=C(Cc1ccc(Br)cc1)c1ccc(O)cc1O | 70.8% (active)
25 | CCOCCCNC(=O)Cc1c(C(=O)O)[nH]c2ccc(Cl)cc12 | 26.3% (active)
26 | CC(C)CC(C(=O)O)N1C(=O)C2C3CC(C2C1=O)C1C(c2ccccc2)c2sc(=O)[nH]c2SC31 (stereo unspecified) | 39.3% (active)

Row | SMILES | inhibition
27 | O=C(O)CCn1cc(/C=C/C(=O)c2ccc(Cl)cc2)c(-c2cccc(Br)c2)n1 | 47.4% (active)
28 | COc1cc(/C=N/NS(=O)(=O)c2ccc(C(C)(C)C)cc2)cc([N+](=O)[O-])c1O | 14.5% (inactive)
29 | Cc1ccc(S(=O)(=O)NC(=O)Nc2nc(-c3ccc(F)c(F)c3)cs2)cc1 | 9.68% (inactive)
30 | CC1=C(C(=O)OCC(Br)(Br)Br)C(c2cccc([N+](=O)[O-])c2)NC(=O)N1CCCC(=O)O (stereo unspecified) | 90.6% (active)
31 | COc1cc(/C=N/NC(=O)c2cc(C34CC5CC(CC(C5)C3)C4)[nH]n2)ccc1O | 24.7% (active)
32 | CC1CCC2C(C1)c1sc(=O)[nH]c1SC2(C)C (stereo unspecified) | 55.2% (active)
33 | Cc1ccc(C(c2nnnn2Cc2ccccc2)N2CCN(Cc3ccccc3)CC2)cc1 (stereo unspecified) | 16.6% (inactive)
34 | Cc1cc(-c2ccccc2)c2ccc(NC(=O)C(C)(C)C)nc2n1 | 23.8% (inactive)
35 | Cc1ccc(S(=O)(=O)N2CCN(C(=S)NCCc3ccccc3)CC2)cc1 | 34.8% (active)
36 | Cc1ccccc1C(=O)c1cccn1CC(=O)NCc1ccc(Cl)cc1 | 23.1% (inactive)
37 | CN(Cc1ccccc1)C(=O)COC(=O)C12CC3CC(CC(Br)(C3)C1)C2 | 28.4% (active)
38 | Cc1ccc([C@@H]2CC=C(C(=O)O)[C@H](c3ccc(C(C)(C)C)cc3)N2S(=O)(=O)c2ccc(C)cc2)cc1 | 95.5% (active)
39 | Nc1nn(S(=O)(=O)c2ccccc2)cc1-c1ccc([N+](=O)[O-])cc1 | 24% (inactive)
40 | CC1=CC(=NNS(=O)(=O)c2ccc([N+](=O)[O-])cc2)CC(C)(C)C1 | 23.5% (inactive)
41 | O=C1NCCOC(=O)[C@H](Cc2ccc(F)cc2)C/C=C\C[C@H]1CC(=O)N(CCO)Cc1ccccc1 | 14.8% (inactive)
42 | O=C(O)c1[nH]c2ccccc2c1C(c1cccc(O)c1)c1c(C(=O)O)[nH]c2ccccc12 | 80.5% (active)
43 | Cc1ccc(S(=O)(=O)N2[C@@H](c3ccc(Cl)cc3)C(C(=O)O)=CC[C@H]2c2ccc(C(C)C)cc2)cc1 | 95.9% (active)
44 | CCOC(=O)Cc1csc(NC(=O)CSc2nc(-c3ccccc3)c(C#N)c(=O)[nH]2)n1 | 63.6% (active)
45 | CC(C)(C)[C@H]1COC(=O)[C@@H](Cc2ccc(F)cc2)C/C=C\C[C@@H](CC(=O)N[C@H](CO)Cc2ccccc2)C(=O)N1 | 62.1% (active)
46 | CCCCCCCCCCS(=O)(=O)N/N=C/c1ccc([N+](=O)[O-])cc1 | 20.3% (inactive)
47 | CC(=O)N1CCOc2ccc(S(=O)(=O)NCc3ccc(C)cc3)cc21 | 23.4% (inactive)
48 | CC(=O)C[C@@H](O)CC(=O)[C@H]1OC(=O)CCCCCCCCc2ccccc21 | 43.6% (active)
49 | O=C(NCc1cccnc1)C(=O)Nc1nc(C23CC4CC(CC(C4)C2)C3)cs1 | 23.7% (inactive)
50 | O=C(/C=C/c1ccc(F)cc1)NC(=S)NNC(=O)[C@H]1C[C@@H]1c1ccccc1 | 47.2% (active)
51 | N#Cc1c(-c2ccccc2)nc(SCC(=O)Nc2ccc(OC(F)(F)Cl)cc2)[nH]c1=O | 76.1% (active)
